“And” between values parts separate entries of the source, which are not always exact repeats. Equal values may be shown once. About 370 (0.13%) of roughly 290,000 compounds were called active. This is one part of a sample in which actives are shown more often than they occur.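 The calls were made as follows: active = spots per cell inhibited over 60%, with over 100 cells counted and total cytoplasm intensity under 500,000; inconclusive = wells with under 100 cells, flagged as likely toxic; inactive = the rest.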 Results with a measured potency or affinity are listed apart.
Each compound was assayed against G-protein coupled receptor 55 (Homo sapiens) (UniProt Q9Y2T6) (assay: inhibition of LPI-stimulated GPR55 beta-arrestin translocation – imaging, U2OS, beta-arrestin-GFP, LPI agonist, primary screen (AID 2013;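 also: U2OS cells stably carrying GPR55 and arrestin-GFP stimulated by 5 µM LPI near EC80; imaged beta-arrestin-GFP aggregate spots per cell after agonist stimulation; plate controls were LPI-stimulated DMSO wells for no effect and DMSO wells without LPI for full effect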)). Settings: LPI antagonism, at 10 µM, active compounds read high.
G-protein coupled receptor 55 (Homo sapiens), sequence (Q9Y2T6 whole entry, looked up): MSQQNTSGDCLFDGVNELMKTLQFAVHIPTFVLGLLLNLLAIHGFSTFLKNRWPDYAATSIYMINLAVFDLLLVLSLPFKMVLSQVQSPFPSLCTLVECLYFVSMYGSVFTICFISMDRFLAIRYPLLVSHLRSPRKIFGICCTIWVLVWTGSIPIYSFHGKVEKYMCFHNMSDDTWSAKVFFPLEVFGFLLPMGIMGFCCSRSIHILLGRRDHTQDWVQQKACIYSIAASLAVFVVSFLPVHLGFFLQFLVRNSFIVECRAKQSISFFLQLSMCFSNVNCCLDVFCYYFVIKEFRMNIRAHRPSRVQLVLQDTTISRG

| Structure (SMILES) | inhibition |
| --- | --- |
| CC(=O)/C=C1\N(C)c2ccc(C)cc2C1(C)C | 9.7% (inactive) |
| O=C1NC2(CCCCCC2)N=C1c1ccc(Br)cc1 | 2.5% (inactive) |
| Cc1ccc(C(=O)N/C(=C/c2ccco2)C(=O)N2CCCCC2)cc1 | -6.4% (inactive) |
| COc1ccc(C(OC(=O)c2ccco2)C(=O)NCc2ccco2)cc1 (stereo unspecified) | 14.6% (inactive) |
| O=C(COc1ccc(Br)cc1)NC(=S)Nc1ccccc1N1CCOCC1 | 0.7% (inactive) |
| COc1cccc(C(c2nnnn2Cc2ccco2)N2CCN(c3cccc(C)c3C)CC2)c1OC (stereo unspecified) | 99.7% (active) |
| Cc1ccc(N(CC(=O)NCCc2ccc(F)cc2)S(=O)(=O)c2ccc(Cl)c([N+](=O)[O-])c2)c(C)c1 | 65.4% (active) |
| O=C(O)c1ccc(Nc2cc(Cl)c3nonc3c2[N+](=O)[O-])cc1 | 15.1% (inactive) |
| O=C(c1ccc(O)cc1)c1ccc(C(=O)c2ccc(O)cc2)cc1 | 9.7% (inactive) and -6% (inactive) |
| O=C(N/C=C/c1ccc(Cl)cc1)NCc1ccc(Cl)cc1 | 9% (inactive) |
| COc1ccc2c(c1)NC(c1cc(Cl)cc(Cl)c1O)c1cccn1-2 (stereo unspecified) | 3.9% (inactive) |
| CCOc1ccc(Cl)cc1CSc1n[nH]c(C)n1 | -12.3% (inactive) |
| O=C1NC(=S)N/C1=C/c1cc2c(cc1[N+](=O)[O-])OCO2 | 4.7% (inactive) |
| COc1ccc(Br)cc1S(=O)(=O)Nc1cccc(C)n1 | 9.5% (inactive) |
| COc1ccc(C2c3ccc(O)cc3Oc3ncn4nc(-c5ccncc5)nc4c32)cc1OC (stereo unspecified) | 5.3% (inactive) |
| COC(=O)C1=C(C)N(Cc2ccccc2)C(=NCCc2ccccn2)N[C@H]1c1cccc(F)c1 | 38.8% (inactive) |
| CCN(CC)c1ccc(/C=N/n2c(C)nc3ccccc3c2=O)cc1 | -7.1% (inactive) |
| CCOC(=O)c1c(N)sc(-c2ccccc2)c1C | -6.5% (inactive) |
| N#Cc1ccccc1NC(=O)CN1CCOCC1 | 9.8% (inactive) |
| O=C(N/N=C/c1cccc([N+](=O)[O-])c1)c1cc(-c2ccc3c4c(cccc24)CC3)n[nH]1 | -4.6% (inactive) |
| c1ccc(C(c2ccccn2)c2ccccn2)cc1 | 1.1% (inactive) |
| Cc1ccc(NC(=O)c2ccccc2OCC(=O)c2ccccc2)cc1 | -5.2% (inactive) |
| COc1ccc(CCNC2=NCC(C)S2)cc1 (stereo unspecified) | 6.5% (inactive) |

| Structure (SMILES) | inhibition |
| --- | --- |
| N[C@@H](Cc1ccc(O)c(I)c1)C(=O)O | 8.6% (inactive) |
| Cc1nn(C(C)(C)C)c(OC(=O)c2ccco2)c1Sc1ccccc1 | 7% (inactive) |
| c1ccc(-c2nc(-n3ccnc3)nc(-n3ccnc3)n2)cc1 | 4.8% (inactive) |
| COc1ccc2[nH]cc(C=O)c2c1 | -7.9% (inactive) |
| CCc1ccc(CN2CCC(n3nccc3NC(=O)c3ccccc3)CC2)o1 | -3.9% (inactive) |
| O=C(NNc1c(Cl)cccc1Cl)c1ccno1 | 5% (inactive) |
| CC(O)CNc1cnccn1 (stereo unspecified) | 14.2% (inactive) |
| CC(C)C(=O)Nc1ccc(N2CCN(c3ccc(F)cc3)CC2)cc1 | 7.7% (inactive) |
| CCN1C(=O)C(O)(C2COC(C)(C)CC2=O)c2ccccc21 (stereo unspecified) | 7.4% (inactive) |
| COc1ccc(CNc2nc3c(c(C(F)(F)F)n2)CCCCC3)cc1 | 13.2% (inactive) |
| CN(Cc1ccccc1)C(=O)CCC1CCN(C(=O)CC2=CCCCC2)CC1 | 0.7% (inactive) |
| N#C/C(=C\C=C\c1ccccc1[N+](=O)[O-])C(=O)NCc1ccccc1 | 11.1% (inactive) |
| CN(CC(=O)Nc1cccc(F)c1)C(=O)c1cc(S(=O)(=O)N(C)C)ccc1N1CCCC1 | 13.5% (inactive) |
| O=C1/C(=C\c2ccc(O)c(O)c2)C(c2ccccc2)=NN1c1ccccc1 | -3.8% (inactive) |
| COCCNc1c2c(nc3c(-c4ccccc4)c(C)nn13)CCC2 | -0.5% (inactive) |
| COCCn1c(SCC(=O)NC2CCCC2)nnc1-c1ccncc1 | 1.6% (inactive) |
| CC(=O)C1=C(C)NC(SCC(=O)c2ccc(F)cc2)=C(C#N)C1c1ccco1 (stereo unspecified) | 16.8% (inactive) |
| CCCCCCCc1c(C)nc(N2CCOCC2)[nH]c1=O | 3.4% (inactive) |
| O=C1N=C(N2CCOCC2)S/C1=C\c1ccc(-c2ccccc2Cl)o1 | -0.9% (inactive) |
| O=[N+]([O-])c1c(Nc2ccc(O)cc2)cc(Cl)c2nonc12 | 90.4% (active) |
| COc1cc2ncc(C(=O)c3ccccc3)c(N3CCN(Cc4ccccc4)CC3)c2cc1OC | 3.4% (inactive) |
| CC(C)(C)OC(=O)NCc1ccc(CNC(=O)c2[nH]cnc2C(=O)N[C@@H](Cc2ccccc2)C(=O)OCc2ccccc2)cc1 | 35.5% (inactive) |
| CC(=O)Nc1ccc(S(=O)(=O)NCC(=O)OCC(=O)N2CCc3ccccc32)cc1 | -1.9% (inactive) |

| Structure (SMILES) | inhibition |
| --- | --- |
| Cc1cc(/C=C2\SC(N)=NC2=O)c(C)n1-c1ccccc1 | -9.3% (inactive) |
| Cc1ccnc2c(N3C(=O)C4C5c6ccccc6C(c6ccccc65)C4C3=O)cccc12 (stereo unspecified) | 13.1% (inactive) |
| O=C(CN1C(=O)S/C(=C\c2ccc(Cl)cc2)C1=O)NCCCn1ccnc1 | -24.8% (inactive) |
| CCOC(=O)Cc1c(Cl)c2ccccc2[nH]c1=O | -1.4% (inactive) |
| CCOC(=O)c1c(CN(C)C)n(-c2ccccc2)c2cc(Br)c(OC)cc12 | -15.4% (inactive) |
| CC1CCN(CCc2nc3cc(NS(=O)(=O)c4ccccc4)ccc3n2C)CC1 | -11.2% (inactive) |
| Fc1ccc(Nc2nc(NCc3ccco3)c3ccccc3n2)cc1 | 60.1% (inactive) |
| CCOC(=O)c1c(-c2ccccc2)oc2ccc(O)c(CN3CCOCC3)c12 | 34.5% (inactive) |
| COc1cccc(N2CCN(c3ncnc4c3[nH]c3ccc(F)cc34)CC2C)c1 (stereo unspecified) | 91.8% (active) |
| CCN(C(=O)CC(C)C)c1nnc(Cn2nnc3ccccc32)s1 | 6.1% (inactive) |
| COc1ccc(S(=O)(=O)N(CC(=O)NCc2ccncc2)c2cc(C)cc(C)c2)cc1OC | 14.3% (inactive) |
| N#Cc1c(/N=C/c2ccccc2)oc(-c2ccccc2)c1-c1ccccc1 | -11.7% (inactive) |
| O=C(Cn1c(=O)c2cccn2c2cccnc21)N1CCN(c2ccc(Cl)cc2)CC1 | -2.4% (inactive) |
| COc1ccc(/C=N/NC(=O)c2cc(C34CC5CC(CC(C5)C3)C4)[nH]n2)cc1O | 49.4% (inactive) |
| CCC(C)n1c(SCC(=O)NC(=O)c2cccn2C)nc2ccccc2c1=O (stereo unspecified) | 99.6% (active) |
| CCCOC(=O)c1ccc(Oc2c(-c3ccc(O)cc3O)n[nH]c2C)cc1 | 36.9% (inactive) |
| CCOC(=O)C1=C(C(F)(F)F)Nc2ncnn2C1c1cccc(OC)c1OC (stereo unspecified) | 13.1% (inactive) |
| Cc1sc2nc(CC(=O)NN)[nH]c(=O)c2c1C | 6.8% (inactive) |
| Cc1ccc(-c2nc(-c3nccc4ccccc34)oc2-c2ccccc2)cc1 | 25% (inactive) |
| Cc1ccc(OCC(=O)N2c3ccccc3NC(=O)C2(C)C)c([N+](=O)[O-])n1 | 6.9% (inactive) |
| CC(=O)c1ccc(NC(=O)CCc2c(C)nn(-c3ccc(N4CCOCC4)nn3)c2C)cc1 | 4.4% (inactive) |
| Cc1cc2c(cc1S(=O)(=O)Nc1cccc(F)c1)n(C)c(=O)c(=O)n2C | -13.1% (inactive) |
| Cc1ccnc(NC2(C(F)(F)F)N=C(c3ccccc3)NC2=O)c1 (stereo unspecified) | -6% (inactive) |

| Structure (SMILES) | inhibition |
| --- | --- |
| Cc1c(Br)c([N+](=O)[O-])nn1CC(=O)N1CCN(C23CC4CC(CC(C4)C2)C3)CC1 | 10.9% (inactive) |
| CCS(=O)(=O)Nc1ccc(Cc2ccncc2)cc1 | -1.6% (inactive) |
| COC(CNC(=O)c1ccc(CS(=O)(=O)c2ccc(Br)cc2)o1)OC | -14.8% (inactive) |
| Cc1c(C(=O)NC2CCCCC2C)oc2ccccc12 (stereo unspecified) | 0.8% (inactive) |
| C=CCNC(=O)c1cc2c(=O)n3cc(C)ccc3nc2nc1NCC1CCCO1 (stereo unspecified) | 93.3% (active) |
| Cc1cc(C)c(C(=O)CN2C(=O)NC3(CCC(C)CC3)C2=O)cc1C (stereo unspecified) | 0.1% (inactive) |
| CC(C)CNC(=S)N1CCC(c2nc(-c3ccc(F)cc3)no2)CC1 | 6.8% (inactive) |
| CC(=O)N1CCN(c2ccc(NC(=O)c3ccc([N+](=O)[O-])cc3Cl)cc2)CC1 | 3.5% (inactive) |
| C#CCNC(=O)C1=C[C@@H](c2csc3ccccc23)[C@H](CCCO)[C@@H](OCC)O1 | 14.1% (inactive) |
| C=CCCc1ccc(C#N)c(SCc2c(C(=O)OCC)c3cc(OC(C)=O)c(Br)cc3n2C)n1 | -23.2% (inactive) |
| COc1cccc(-c2cc(=O)c3cc(NC(=O)c4ccc(Cl)cc4)ccc3[nH]2)c1 | -2.5% (inactive) |
| Cn1c(C(=O)N[C@@H](Cc2ccccc2)C(=O)NCCC(=O)O)cc2cc(Cl)ccc21 | 2.2% (inactive) |
| CCOc1ccccc1C1c2[nH]c3ccccc3c2C[C@H]2C(=O)N(C3CCN(Cc4ccccc4)CC3)CC(=O)N12 (stereo partly specified) | -0.7% (inactive) |
| NC(=O)c1sc2nnc(-c3ccccc3)c(-c3ccccc3)c2c1N | 21.8% (inactive) |
| O=C(O)Cc1cc(I)c(Oc2ccc(O)c(I)c2)c(I)c1 | 6.9% (inactive) |
| CCn1c(SCC(=O)Nc2ccc(OC)cc2)nnc1-c1ccco1 | 2.2% (inactive) |
| CCOC(=O)CSc1nc2c(sc(=S)n2-c2ccc(OCC)cc2)c(=O)[nH]1 | -5.3% (inactive) |
| Cc1cc(C(=O)NCC(=O)O)c(C)o1 | 2.3% (inactive) |
| Cc1ccc(C(=O)Nc2ccccc2N2CCCCC2)cc1 | 0.4% (inactive) |
| COc1ccc(C(CCNCc2ccc(N(C)C)cc2)c2ccccc2)cc1 (stereo unspecified) | 33.8% (inactive) |
| O=C(NCCNC(=O)c1cc(Cl)ccc1Cl)c1ccccn1 | 3.4% (inactive) |
| CCn1c(=N)c(C(=O)OC)cc2c(=O)n3ccccc3nc21 | -3.4% (inactive) |

— PubChem BioAssay AID2013 (Sanford-Burnham Center for Chemical Genomics, 2009)
